# From the supplement of paper PMC11417369
# In all, about 25,000 sequences were measured (“ln(normalized median fluorescence intensity)”: median about 7.1, highest 2% from about 10 on). The full list was thinned out, with the highest values kept by preference.
# Tested on: PfSIP2 AP2 domain 1 (GST-tagged)
# Assay: gcPBM binding intensity (ln(normalized median fluorescence intensity)); higher = stronger DNA binding
# Summary of the method: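 Binding intensity values are the highest Masliner-normalised natural-log median intensity among replicate spots of either probe orientation. The binding step lasted 1 h in 1× PBS with 1% milk, 0.2 mg/ml BSA, 0.5% salmon testes DNA and 0.03% Triton X-100, using GST-tagged P. falciparum DNA-binding domains expressed in E. coli on an Agilent 4 × 180k array of primer-extended double-stranded 36-bp intergenic genomic probes plus negative controls. Alexa488 anti-GST antibody and a 488 nm scan detected bound protein.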
row,Sequence,gcPBM binding intensity (ln)
1,GTATAATATTTTAATGCACACACACTAATAAAAAAA [CACACA_site8939],7.65
2,GATGAAAATAGAAATACACACTAAAAAATAAAATTA [CACACA_site4764],6.75
3,TATAAATATATGTATGCACACATTTTTTTTGGAAAA [CACACA_site1070],8.1
4,TATTAGTCGAATGATGTACACACATACAAAACATTT [CACACA_site9331],6.96
5,ATAAATAATATATATACACACATATCTATACATATT [CACACA_site487],7.05
6,ATAAAAAGGAGACACACACACACACGCATATTTATA [CACACA_site6551],7.08
7,ACATATAAATATTGTGTGCACACACATAATATATAT,8.29
8,ATAATAATAAAGTGAACACACACATATAATATATAT [CACACA_site9378],7.19
9,AATAATAAAGTGAACACACACATATAATATATATAT [CACACA_site4143],8.41
10,TTTATTTTTAACAGTGCACACATAACTTAATTATAT [CACACA_site8681],10.5
11,TTTTTCATTTAGCTTTTACACACTATATATTATTGA [CACACA_site7888],7.16
12,TATAATATTTGGTGCACACAAATTAACAACTGTTTA [CACACA_site3742],11.7
13,TATTTTATCATTTGCACACGCACACCGACATAAAAA [CACACA_site4348],7.71
14,CGAAATCATATGTACACACACATATATATATATATA [CACACA_site2151],9.32
15,ACTTTAACCTGAACGGTGCATAAAATTTTGGCATTA,10.8
16,AAGATTAGGTTAATTAGTACTTATTATATTGTAATG [XGTACX_site3653],6.85
17,ATTTATATTAAAAGTGTGCACTTTTTTTTTTTTTTT,10.1
18,TTTATAAATATTCTCACACACTTTTTATTTTAACAA [CACACA_site6454],6.93
19,TCAAATATTCATAAATGTACATTTATTTTTCTCCTT [XGTACX_site5827],6.74
20,ATATATATATATTTCGTGCACTGATAATATTATTTT,10.2

row,Sequence,gcPBM binding intensity (ln)
1,TTTAAAAAAAATATGTGTACTTAATATTTTCATATA [XGTACX_site7421],6.78
2,ATATCGGGTGCATTAACACACATTTATTTGAATAAA [CACACA_site2350],11.7
3,TCTTTTTTAAATAAAAGTACAAAAAAAAATAAAAAA [XGTACX_site2670],6.93
4,TATATCTGTTTATATTGTACACATATATATATATAT [XGTACX_site714],9.28
5,AAAAAGAATAAATAAATAAATAAATATATATATATA [GTGCAC_negctrl_site584],9.47
6,TAAAATATATAAAACTGTACATTTTAAAGGCACAAC [XGTACX_site8342],7.55
7,TCAATATATATAAGAAGTACATGTGAATGAAAAAAA [XGTACX_site1674],7.14
8,AAAAAAAAAAAAAGTGCACACTTTTAATATAAATAT [CACACA_site3314],10.8
9,TTTTAAGATATAAATTAATACTTATATATATAGATA [CACACA_negctrl_site22],6.75
10,TTATCTCTACAAAGTGCACACACGTAAAAACATATA [CACACA_site3957],10.4
11,ATTTTATTTTATTAAGTGCAAAAAAAAAAAAAGAAA,8.24
12,GTTGTGTAATTCGTAACACACATAAAATATATATAA [CACACA_site6059],6.97
13,ATTTATTTTATATGTTGTACAAACATTTTAAAACAT [XGTACX_site6919],6.95
14,AAAAAAAAAAGAAATTGTACTTTTTGTTTAATAATT [XGTACX_site4681],6.65
15,ATTTATTTATCTAGCTATTCACCATTTTCTTTTGTT [CACACA_negctrl_site1259],6.61
16,CAATTATTGTAATGCATGCACTGAATATAAAAAGAA,9.18
17,CATTTTTTTTTATAAATACACACGTACGGGTGCATA [CACACA_site1569],10.9
18,AATATAATATAATGCACACATAAACAAAAAAAAAAT [CACACA_site1304],7.53
19,TATATATATAAAAGTTGTACAGTGTTTTATATAGTT [XGTACX_site7085],8.13
20,GTTCAATTATTTTTATGTACATATATTTTTTTCTTT [XGTACX_site2505],7.46

row,Sequence,gcPBM binding intensity (ln)
1,ATAGTTTAATTTATATGTACATATAATATTGATTTG [XGTACX_site7520],7.29
2,ACAAGCTTTCATAAGGTGCAATGATTTAACAAAAAA [GTGCAC_site9726],10.1
3,TTAAAGTTACATTCGACACACACATAACAACTAAAT [CACACA_site9130],7.1
4,TTTTGTTATTTTTCAGTGCAATATGATAATAATATA,7.72
5,CATATATAAATATGTATGCACTTTAACAAAATGTAT,7.74
6,TATATATAATTCATACATTTTAAATATATTTATTTA [CACACA_negctrl_site840],7.01
7,TCATTGAAAATTGTTGCACACATAATAATTAAATAT [CACACA_site8554],7.36
8,ATTATTTGATTAAAGGTGCAAGGATAATAATAAAAC,10.3
9,ATATATGACTAATAAAGTACATACTTCATATAATTA [XGTACX_site6699],7.06
10,TTTCATAACAAAAAAGTGCAAAATAGCACGAACATT [GTGCAC_site9703],8.82
11,AAAAAAATTAATAATGTGCACTTTTTAGTATTTTTA [GTGCAC_site9744],10.3
12,TTTTATTTTCGATGATGTACATTAAATTATACAGTA [XGTACX_site6053],7.01
13,AAAATTATTTAGTAAGTGCAAAAAAAAAAAAAAAAA,8.21
14,CTATTAAAAAAATTATGTACACAACGTCTCTATATA [XGTACX_site4813],7.01
15,GTATATAAATATATATATATATATATATCTATATTT [CACACA_negctrl_site871],7.42
16,TTTTTCTAATTATGCACACATATCAAAATATTCAAT [CACACA_site2749],9.18
17,CATTTGCACCCGCACACACACATAAAAAGAAAAATA [CACACA_site4350],11.6
18,TATAATAATATTTATTGTACAATTAGTTTAATTCAT [XGTACX_site272],7.08
19,ATTTTTTTTTTTTTTATTCCCCTTTCGAAAAAAACC [CACACA_negctrl_site1139],7.18
